Results filed as inconclusive are left out. Entries that show only a call come without a potency. Calls of active or inactive are those of the source. Calls come from the whole dose curve; as a rule, active = well fitted curve in the direction sought with a large enough effect; inconclusive = small, poorly fitted or top-dose-only effect, or another doubt; inactive = no such curve, though single readings can be large; an effect the other way counts as inactive or inconclusive.
Biological target: Cytochrome P450 2C19 (Homo sapiens) (UniProt P33261)
Sequence (P33261 whole entry, looked up): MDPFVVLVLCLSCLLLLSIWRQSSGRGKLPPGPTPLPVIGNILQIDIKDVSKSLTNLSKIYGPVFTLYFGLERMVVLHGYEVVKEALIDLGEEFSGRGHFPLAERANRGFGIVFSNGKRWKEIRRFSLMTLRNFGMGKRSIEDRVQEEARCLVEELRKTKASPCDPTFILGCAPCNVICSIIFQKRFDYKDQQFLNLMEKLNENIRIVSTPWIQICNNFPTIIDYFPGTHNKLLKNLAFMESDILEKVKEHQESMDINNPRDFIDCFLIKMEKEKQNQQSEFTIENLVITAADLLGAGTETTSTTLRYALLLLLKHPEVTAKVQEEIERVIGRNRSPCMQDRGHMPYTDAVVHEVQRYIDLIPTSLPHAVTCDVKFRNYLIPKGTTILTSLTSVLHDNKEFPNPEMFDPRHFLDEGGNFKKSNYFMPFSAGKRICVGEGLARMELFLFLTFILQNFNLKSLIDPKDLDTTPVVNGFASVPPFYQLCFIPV
Assay: qHTS for inhibitors of CYP2C19 against the NCATS DSHEA and TCM libraries (AID 1919974);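 note: luminescence from luciferin released by CYP2C19 oxidation of a pro-luciferin substrate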
Settings: CYP2C19 enzyme inhibition, luminescence qHTS; series mostly up to 34.1 µM
From the text: Assay Development and Screening Technology Laboratory (ADST)
National Center for Advancing Translational Sciences (NCATS), Rockville, MD
National Institute of Health (NIH), Bethesda, Maryland
Dietary Supplements and Natural Products have minor oversight of their safety and efficacy. We assembled a collection of Dietary Supplements and Natural Products (DSNP) as well as Traditional Chinese Medicinal (TCM) Plant extracts, which were screened against an in vitro panel of assays, including a liver cytochrome p450 enzyme panel, CAR/PXR signaling pathways, and P-gp transporter assays, to assess their activity. This pipeline facilitated the interrogation of Natural Product-Drug Interaction (NaPDI) through prominent metabolizing pathways. In addition, we compared the activity profiles of the DSNP/TCM substances with those of an approved drug collection. Many of the approved drugs have well-annotated mechanisms of action (MOA) while the MOAs for most of the DSNP and TCM samples remain unknown. Based on the premise that compounds with similar activity profiles tend to share similar targets or MOA, we clustered the library activity profiles to identify overlap with the NCATS Pharmaceutical Collection to predict the MOAs of the DSNP/TCM substances. Overall, we highlight four significant bioactivity profiles (measured by p-values) as examples of this prediction. To assess broad cytotoxicity, we employed screening against a HepG2 cell line. In addition, transporter-mediated drug interactions are utilized in the characterization of DDIs using a P-glycoprotein (P-gp) assays. To profile potential P-gp activity, a differential cell viability was measured against two cell lines: a parental KB-3-1 human cervical adenocarcinoma cell line and the drug-resistant subline KB-8-5-11 that overexpresses P-gp.
To this end, we profiled both collections for potential CAR and/or PXR activity, employing a previously published 1536-well qHTS assay.
[1] […]
9; Read; Luminescence; ViewLux plate reader. […]

Row | Structure (SMILES) | outcome
1 | C[C@@]12C[C@@]3(O)O[C@@H](O1)[C@]1(COC(=O)c4ccccc4)[C@@H]3C[C@@]12O[C@@H]1O[C@H](CO)[C@@H](O)[C@H](O)[C@@H]1O | inactive
2 | O=C1c2c(O)cccc2[C@@H]([C@@H]2O[C@H](CO)[C@@H](O)[C@H](O)[C@H]2O)c2cc(CO)cc(O)c21 | inactive
3 | C=C(C)[C@@H]1CC[C@]2(C(=O)O)CC[C@]3(C)[C@H](CC[C@@H]4[C@@]5(C)CC[C@H](O)C(C)(C)[C@@H]5CC[C@]43C)[C@@H]12 | inactive

Tested on: not listed separately
Assay: KB-3-1 P-gp reporter qHTS against the NCATS DSHEA and TCM libraries (AID 1919975)
Settings: KB-3-1 parental cells, CellTiter-Glo luminescence viability, 72 h; series mostly up to 26.1 µM
Outline: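 KB-3-1 parental line, 1536-well qHTS: cells seeded, ~4 h attachment, pintool compound addition, ~72 h at 37C, then CellTiter-Glo, 30 min RT, luminescence. Concentration-response format.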

Row | Structure (SMILES) | outcome
4 | COc1ccc(C(C)=O)c(O)c1 | inactive
5 | C[C@@]12C[C@@]3(O)O[C@@H](O1)[C@]1(COC(=O)c4ccccc4)[C@@H]3C[C@@]12O[C@@H]1O[C@H](CO)[C@@H](O)[C@H](O)[C@@H]1O | inactive
6 | O=C1c2c(O)cccc2[C@@H]([C@@H]2O[C@H](CO)[C@@H](O)[C@H](O)[C@H]2O)c2cc(CO)cc(O)c21 | inactive

Biological target: Cytochrome P450 1A2 (Homo sapiens) (UniProt P05177)
Sequence (P05177 whole entry, looked up): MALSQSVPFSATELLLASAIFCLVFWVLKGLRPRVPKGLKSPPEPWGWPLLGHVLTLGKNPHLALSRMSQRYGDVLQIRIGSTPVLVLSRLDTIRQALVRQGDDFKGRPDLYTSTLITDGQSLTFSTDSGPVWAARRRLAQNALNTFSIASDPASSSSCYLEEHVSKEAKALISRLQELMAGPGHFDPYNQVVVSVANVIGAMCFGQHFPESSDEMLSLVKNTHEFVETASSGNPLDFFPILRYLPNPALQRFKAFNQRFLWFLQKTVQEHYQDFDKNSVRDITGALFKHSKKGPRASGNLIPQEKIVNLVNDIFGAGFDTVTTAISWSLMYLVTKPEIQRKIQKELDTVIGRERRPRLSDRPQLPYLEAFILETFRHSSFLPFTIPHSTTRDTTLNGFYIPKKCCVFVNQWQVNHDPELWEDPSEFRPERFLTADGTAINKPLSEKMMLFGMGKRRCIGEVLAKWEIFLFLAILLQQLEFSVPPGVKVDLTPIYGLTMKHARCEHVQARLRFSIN
Assay: qHTS for inhibitors of CYPIA2 against the NCATS DSHEA and TCM libraries (AID 1919976); note: potency is the fitted concentration of half-maximal effect
Settings: recombinant CYP1A2 enzyme activity, luminescence; series mostly up to 37 µM
Outline: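 Human CYP1A2 with pro-luciferin substrate (typically 100 mM KPO4), 15 min preincubation with compound, then 1x NADPH regeneration for 30-45 min at room temperature in the dark. Luciferin quantified by luciferase luminescence; furafylline intraplate control.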

Row | Structure (SMILES) | Potency
7 | COc1ccc(C(C)=O)c(O)c1 | 15.8 µM (active)
8 | C[C@@]12C[C@@]3(O)O[C@@H](O1)[C@]1(COC(=O)c4ccccc4)[C@@H]3C[C@@]12O[C@@H]1O[C@H](CO)[C@@H](O)[C@H](O)[C@@H]1O | inactive
9 | C=C(C)[C@@H]1CC[C@]2(C(=O)O)CC[C@]3(C)[C@H](CC[C@@H]4[C@@]5(C)CC[C@H](O)C(C)(C)[C@@H]5CC[C@]43C)[C@@H]12 | inactive

Tested on: not listed separately
Assay: qHTS Counterscreen for compound interference against the NCATS DSHEA and TCM libraries (AID 1919978);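 note: compounds preincubated with 1 µM D-luciferin or buffer before detection reagent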
Settings: firefly luciferase detection reagent interference, luminescence
Outline: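 Compounds, titrated from 19.5 nM to 39.8 uM final, were pinned onto 1 uM D-luciferin or plain 100 mM potassium phosphate. After 15 min at room temperature, luciferin detection reagent was added for 30 min before the luminescence read.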

Row | Structure (SMILES) | max response
10 | COc1ccc(C(C)=O)c(O)c1 | 3.21% (inactive)
11 | C[C@@]12C[C@@]3(O)O[C@@H](O1)[C@]1(COC(=O)c4ccccc4)[C@@H]3C[C@@]12O[C@@H]1O[C@H](CO)[C@@H](O)[C@H](O)[C@@H]1O | 0.508% (inactive)
12 | O=C1c2c(O)cccc2[C@@H]([C@@H]2O[C@H](CO)[C@@H](O)[C@H](O)[C@H]2O)c2cc(CO)cc(O)c21 | -13.5% (inactive)
13 | C=C(C)[C@@H]1CC[C@]2(C(=O)O)CC[C@]3(C)[C@H](CC[C@@H]4[C@@]5(C)CC[C@H](O)C(C)(C)[C@@H]5CC[C@]43C)[C@@H]12 | 1.9% (inactive)

Tested on: not listed separately
Assay: Dual reporter qHTS for agonist of Pregnane X Receptor (hPXR) against the NCATS DSHEA and TCM libraries: Fluorescence readout (AID 1920058)
Settings: PXR dual reporter cells; series mostly up to 40 µM
Outline: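 hPXR-Luc HepG2 cells, 2000/well in charcoal-stripped serum, attached 5 h, dosed for ~24 h at 37 °C. Fluorescence read is CellTiter-Fluor viability (Ex/Em 405/540 nm); rifampicin positive, tetraoctyl ammonium bromide (92 µM) cytotoxicity controls.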

Row | Structure (SMILES) | outcome
14 | COc1ccc(C(C)=O)c(O)c1 | inactive
15 | C[C@@]12C[C@@]3(O)O[C@@H](O1)[C@]1(COC(=O)c4ccccc4)[C@@H]3C[C@@]12O[C@@H]1O[C@H](CO)[C@@H](O)[C@H](O)[C@@H]1O | inactive
16 | O=C1c2c(O)cccc2[C@@H]([C@@H]2O[C@H](CO)[C@@H](O)[C@H](O)[C@H]2O)c2cc(CO)cc(O)c21 | inactive
17 | C=C(C)[C@@H]1CC[C@]2(C(=O)O)CC[C@]3(C)[C@H](CC[C@@H]4[C@@]5(C)CC[C@H](O)C(C)(C)[C@@H]5CC[C@]43C)[C@@H]12 | inactive
